Test results from PubChem BioAssay (NCI).
The panel holds about 79,000 compounds, 15% with a hit somewhere; the sample as a whole holds those more often. Unmarked numbers belong to inactive results. The source made the active and inactive calls. Cut-off read from the data, not from the text of the source: active = growth inhibition above about 70%; inactive = the rest.

Assays:
[1] = NCI Yeast Anticancer Drug Screen. Data for the rad52 strain (AID 147);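 note: 0% = growth of vehicle-treated control cultures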; details: S. cerevisiae rad52 mutant growth inhibition, stronger effect = higher value
Method in brief: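 The repair-mutant yeast strain was incubated with compounds, then growth was read and inhibition derived relative to vehicle.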

[2] = NCI Yeast Anticancer Drug Screen. Data for the wt1 strain (AID 149);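 note: 0% = growth of vehicle-treated wt1 cultures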; details: S. cerevisiae wt1 strain (SPY 50644) growth inhibition, stronger effect = higher value
Method in brief: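 wt1 strain grown with compound or vehicle; inhibition taken from the growth difference.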

[3] = NCI Yeast Anticancer Drug Screen. Data for the rad50EPP+ strain (AID 151);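 note: 0% = growth of vehicle-treated control cultures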; details: S. cerevisiae rad50 mutant strain, stronger effect = higher value
Method in brief: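 Vehicle-normalised growth inhibition; rad50EPP+ yeast strain, altered in DNA damage repair, compound-treated.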

[4] = NCI Yeast Anticancer Drug Screen. Data for the rad50 strain (AID 155);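 note: 0% = growth of vehicle-only cultures of the same strain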; details: S. cerevisiae rad50 strain growth inhibition, stronger effect = higher value
Method in brief: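 DNA repair mutant yeast, compound exposure, growth read-out; inhibition is taken relative to vehicle.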

[5] = NCI Yeast Anticancer Drug Screen. Data for the mec2-1 strain (AID 157); details: S. cerevisiae mec2-1 strain, stronger effect = higher value
Method in brief: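 Mutant yeast (mec2-1) grown with compound; growth inhibition relative to vehicle control reported.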

[6] = NCI Yeast Anticancer Drug Screen. Data for the rad14 strain (AID 159);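 note: 0% = growth of vehicle-treated control cultures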; details: S. cerevisiae rad14 strain growth inhibition, stronger effect = higher value
Method in brief: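 DNA repair-defective yeast, compound-exposed; % growth inhibition derived by comparison with vehicle-treated controls.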

[7] = NCI Yeast Anticancer Drug Screen. Data for the sgs1 mgt1 strain (AID 161);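 note: 0% = growth of cultures given vehicle only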; details: S. cerevisiae sgs1 mgt1 strain, stronger effect = higher value
Method in brief: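 Growth of a repair-deficient yeast mutant was monitored after compound treatment and expressed as inhibition relative to vehicle-treated cultures.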

[8] = NCI Yeast Anticancer Drug Screen. Data for the CLN2oe strain (AID 163);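 note: 0% = growth of vehicle-only control cultures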; details: S. cerevisiae CLN2oe strain, stronger effect = higher value
Method in brief: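 Compounds are applied to yeast harbouring a defined cell-cycle control change; reduced growth compared with vehicle-treated controls gives the value.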

[9] = NCI Yeast Anticancer Drug Screen. Data for the cln2 rad14 strain (AID 165);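 note: 0% = growth equal to vehicle treated cultures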; details: S. cerevisiae cln2 rad14 strain, stronger effect = higher value
Method in brief: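 Readout is yeast growth inhibition versus vehicle-treated controls, using a strain with cln2 and rad14 alterations exposed to compound.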

[10] = NCI Yeast Anticancer Drug Screen. Data for the bub3 strain (AID 167); details: S. cerevisiae bub3 mutant strain, stronger effect = higher value
Method in brief: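 In this screen, a yeast mutant lacking normal mitotic checkpoint function is challenged with compound. Relative growth versus vehicle gives the inhibition value.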

[11] = NCI Yeast Anticancer Drug Screen. Data for the wt2 strain (AID 169);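 note: 0% = growth of vehicle-treated yeast cultures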; details: S. cerevisiae wt2 strain growth inhibition, stronger effect = higher value
Method in brief: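 Against vehicle-treated controls, the growth of yeast exposed to each compound was compared, and the inhibition was recorded.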

[12] = NCI Yeast Anticancer Drug Screen. Data for the mlh1 strain (AID 171);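 note: 0% = growth of vehicle-treated control cultures of the same strain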; details: S. cerevisiae mlh1 strain growth inhibition, stronger effect = higher value
Method in brief: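 Measured: yeast growth. Reference: vehicle-treated controls. Organism: strain with a defined alteration affecting DNA damage repair or cell cycle control, treated with compound.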

[13] = NCI Yeast Anticancer Drug Screen. Data for the sgs1 strain (AID 173);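 note: 0% = growth of vehicle-only control cultures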; details: S. cerevisiae sgs1 mutant, stronger effect = higher value
Method in brief: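 Each compound was added to cultures of the altered yeast strain. Growth was recorded, and inhibition was derived by comparison with vehicle controls.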

[14] = NCI Yeast Anticancer Drug Screen. Data for the mlh1 rad18 strain (AID 175); details: S. cerevisiae mlh1 rad18 strain growth inhibition, stronger effect = higher value
Method in brief: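 Genetically defined yeast (DNA repair-deficient) exposed to compounds; growth inhibition determined relative to vehicle.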

[15] = NCI Yeast Anticancer Drug Screen. Data for the rad18 strain (AID 177); details: S. cerevisiae rad18 mutant growth inhibition, stronger effect = higher value
Method in brief: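 Vehicle-treated cultures served as the baseline for scoring compound-induced growth inhibition in DNA-repair-mutant yeast.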

[16] = at 5.0 µM (retest, dose inferred, filed as 0.5)
[17] = at 50.0 µM (retest, dose inferred, filed as 5.0)

## N#CSC1CCCCNC1=O (stereo unspecified)
[1]; at 1.2 µM
  growth inhibition: 2%
[1]; at 3.7 µM
  growth inhibition: 10%
[1]; at 11.0 µM
  growth inhibition: 32%
[1]; at 33.0 µM
  growth inhibition: 83% (active)
[1]; at 100.0 µM
  growth inhibition: 98% (active)
[2]; at 1.2 µM
  growth inhibition: -3%
[2]; at 3.7 µM
  growth inhibition: -3%
[2]; at 11.0 µM
  growth inhibition: 9%
[2]; at 33.0 µM
  growth inhibition: 46%
[2]; at 100.0 µM
  growth inhibition: 93% (active)
[3]; at 1.2 µM
  growth inhibition: 6%
[3]; at 3.7 µM
  growth inhibition: 18%
[3]; at 11.0 µM
  growth inhibition: 42%
[3]; at 33.0 µM
  growth inhibition: 70% (active)
[3]; at 100.0 µM
  growth inhibition: 85% (active)
[4]; at 1.2 µM
  growth inhibition: 0%
[4]; at 3.7 µM
  growth inhibition: 3%
[4]; [16]
  growth inhibition: -150%
[4]; at 11.0 µM
  growth inhibition: 36%
[4]; at 33.0 µM
  growth inhibition: 86% (active)
[4]; [17]
  growth inhibition: 26%
[4]; at 50.0 µM
  growth inhibition: 54.2%
[4]; at 100.0 µM
  growth inhibition: 98% (active)
[5]; at 1.2 µM
  growth inhibition: 4%
[5]; at 3.7 µM
  growth inhibition: 3%
[5]; [16]
  growth inhibition: -47%
[5]; at 11.0 µM
  growth inhibition: 25%
[5]; at 33.0 µM
  growth inhibition: 51%
[5]; [17]
  growth inhibition: 3%
[5]; at 50.0 µM
  growth inhibition: 78.3% (active)
[5]; at 100.0 µM
  growth inhibition: 94% (active)
[6]; at 1.2 µM
  growth inhibition: 2%
[6]; at 3.7 µM
  growth inhibition: -4%
[6]; at 11.0 µM
  growth inhibition: 10%
[6]; at 33.0 µM
  growth inhibition: 59%
[6]; at 100.0 µM
  growth inhibition: 99% (active)
[7]; [16]
  growth inhibition: -59%
[7]; [17]
  growth inhibition: 35%
[7]; at 50.0 µM
  growth inhibition: 50%
[8]; at 1.2 µM
  growth inhibition: -4%
[8]; at 3.7 µM
  growth inhibition: -4%
[8]; at 11.0 µM
  growth inhibition: 21%
[8]; at 33.0 µM
  growth inhibition: 44%
[8]; at 100.0 µM
  growth inhibition: 96% (active)
[9]; [16]
  growth inhibition: -58%
[9]; [17]
  growth inhibition: -13%
[9]; at 50.0 µM
  growth inhibition: 52.5%
[10]; at 1.2 µM
  growth inhibition: -4%
[10]; at 3.7 µM
  growth inhibition: 4%
[10]; [16]
  growth inhibition: -66%
[10]; at 11.0 µM
  growth inhibition: 36%
[10]; at 33.0 µM
  growth inhibition: 60%
[10]; [17]
  growth inhibition: 2%
[10]; at 50.0 µM
  growth inhibition: 79.7% (active)
[10]; at 100.0 µM
  growth inhibition: 97% (active)
[11]; at 1.2 µM
  growth inhibition: 0%
[11]; at 3.7 µM
  growth inhibition: -1%
[11]; at 11.0 µM
  growth inhibition: 10%
[11]; at 33.0 µM
  growth inhibition: 49%
[11]; at 100.0 µM
  growth inhibition: 98% (active)
[12]; at 1.2 µM
  growth inhibition: 7%
[12]; at 3.7 µM
  growth inhibition: -4%
[12]; at 11.0 µM
  growth inhibition: 26%
[12]; at 33.0 µM
  growth inhibition: 56%
[12]; at 100.0 µM
  growth inhibition: 98% (active)
[13]; at 1.2 µM
  growth inhibition: 1%
[13]; at 3.7 µM
  growth inhibition: 5%
[13]; at 11.0 µM
  growth inhibition: 57%
[13]; at 33.0 µM
  growth inhibition: 89% (active)
[13]; at 100.0 µM
  growth inhibition: 99% (active)
[14]; [16]
  growth inhibition: -126%
[14]; [17]
  growth inhibition: 58%
[14]; at 50.0 µM
  growth inhibition: 95.9% (active)
[15]; at 1.2 µM
  growth inhibition: 12%
[15]; at 3.7 µM
  growth inhibition: 33%
[15]; at 11.0 µM
  growth inhibition: 82% (active)
[15]; at 33.0 µM
  growth inhibition: 94% (active)
[15]; at 100.0 µM
  growth inhibition: 98% (active)

## O=C(NCCCCCN1CCC2(CCCCC2)CC1)C(C1CCCCC1)C1CCCCC1
[1]; at 1.2 µM
  growth inhibition: 23%
[1]; at 3.7 µM
  growth inhibition: 5%
[1]; at 11.0 µM
  growth inhibition: 65%
[1]; at 33.0 µM
  growth inhibition: 100% (active)
[1]; at 100.0 µM
  growth inhibition: 97% (active)
[2]; at 1.2 µM
  growth inhibition: -63%
[2]; at 3.7 µM
  growth inhibition: -5%
[2]; at 11.0 µM
  growth inhibition: 6%
[2]; at 33.0 µM
  growth inhibition: 85% (active)
[2]; at 100.0 µM
  growth inhibition: 98% (active)
[3]; at 1.2 µM
  growth inhibition: -1%
[3]; at 3.7 µM
  growth inhibition: 0%
[3]; at 11.0 µM
  growth inhibition: 3%
[3]; at 33.0 µM
  growth inhibition: 10%
[3]; at 100.0 µM
  growth inhibition: 99% (active)
[4]; at 1.2 µM
  growth inhibition: -1%
[4]; at 3.7 µM
  growth inhibition: 11%
[4]; [16]
  growth inhibition: -7%
[4]; at 11.0 µM
  growth inhibition: 46%
[4]; at 33.0 µM
  growth inhibition: 97% (active)
[4]; [17]
  growth inhibition: 99% (active)
[4]; at 50.0 µM
  growth inhibition: 99.5% (active)
[4]; at 100.0 µM
  growth inhibition: 99% (active)
[5]; at 1.2 µM
  growth inhibition: 22%
[5]; at 3.7 µM
  growth inhibition: -5%
[5]; [16]
  growth inhibition: -22%
[5]; at 11.0 µM
  growth inhibition: 42%
[5]; at 33.0 µM
  growth inhibition: 100% (active)
[5]; [17]
  growth inhibition: 98% (active)
[5]; at 50.0 µM
  growth inhibition: 99.3% (active)
[5]; at 100.0 µM
  growth inhibition: 98% (active)
[6]; at 1.2 µM
  growth inhibition: 11%
[6]; at 3.7 µM
  growth inhibition: 49%
[6]; at 11.0 µM
  growth inhibition: 98% (active)
[6]; at 33.0 µM
  growth inhibition: 99% (active)
[6]; at 100.0 µM
  growth inhibition: 99% (active)
[7]; [16]
  growth inhibition: -15%
[7]; [17]
  growth inhibition: 99% (active)
[7]; at 50.0 µM
  growth inhibition: 99.6% (active)
[8]; at 1.2 µM
  growth inhibition: -4%
[8]; at 3.7 µM
  growth inhibition: 4%
[8]; at 11.0 µM
  growth inhibition: 78% (active)
[8]; at 33.0 µM
  growth inhibition: 99% (active)
[8]; at 100.0 µM
  growth inhibition: 99% (active)
[9]; [16]
  growth inhibition: 70% (active)
[9]; [17]
  growth inhibition: 99% (active)
[9]; at 50.0 µM
  growth inhibition: 98.8% (active)
[10]; at 1.2 µM
  growth inhibition: -2%
[10]; at 3.7 µM
  growth inhibition: 2%
[10]; [16]
  growth inhibition: -17%
[10]; at 11.0 µM
  growth inhibition: 80% (active)
[10]; at 33.0 µM
  growth inhibition: 99% (active)
[10]; [17]
  growth inhibition: 100% (active)
[10]; at 50.0 µM
  growth inhibition: 99.2% (active)
[10]; at 100.0 µM
  growth inhibition: 99% (active)
[11]; at 1.2 µM
  growth inhibition: -1%
[11]; at 3.7 µM
  growth inhibition: 3%
[11]; at 11.0 µM
  growth inhibition: 45%
[11]; at 33.0 µM
  growth inhibition: 99% (active)
[11]; at 100.0 µM
  growth inhibition: 99% (active)
[12]; at 1.2 µM
  growth inhibition: 0%
[12]; at 3.7 µM
  growth inhibition: 7%
[12]; at 11.0 µM
  growth inhibition: 76% (active)
[12]; at 33.0 µM
  growth inhibition: 99% (active)
[12]; at 100.0 µM
  growth inhibition: 94% (active)
[13]; at 1.2 µM
  growth inhibition: 2%
[13]; at 3.7 µM
  growth inhibition: 24%
[13]; at 11.0 µM
  growth inhibition: 86% (active)
[13]; at 33.0 µM
  growth inhibition: 99% (active)
[13]; at 100.0 µM
  growth inhibition: 98% (active)
[14]; [16]
  growth inhibition: -3%
[14]; [17]
  growth inhibition: 99% (active)
[14]; at 50.0 µM
  growth inhibition: 99.5% (active)
[15]; at 1.2 µM
  growth inhibition: 8%
[15]; at 3.7 µM
  growth inhibition: 11%
[15]; at 11.0 µM
  growth inhibition: 69%
[15]; at 33.0 µM
  growth inhibition: 100% (active)
[15]; at 100.0 µM
  growth inhibition: 98% (active)
